Source: PubChem
An excerpt weighted towards active compounds, which were near 1.1% of everything screened.
PKA-R2B act: activators of PKA-R2B holoenzyme, primary screen, biochemical, fluorescence polarization, Cy5-IP20, human | cAMP-dependent protein kinase catalytic subunit beta (Homo sapiens) + cAMP-dependent … | activation, % at 11.4 µM | AID 504700, 2011 | 340,000 tested, 0.079% active | PKA-R2B holoenzyme dissociation; R2B truncated from residue 108, S112A mutant; 0% DMSO only, 100% 113 µM cGMP;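 active = activation above a cutoff set at the mean over all compounds plus 3 SD, cut at about 18% in these data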;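 note: higher means more holoenzyme dissociation and a rise in polarization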
Target sequence (P31323 whole entry, looked up, other chains not shown, the tested form may be a part): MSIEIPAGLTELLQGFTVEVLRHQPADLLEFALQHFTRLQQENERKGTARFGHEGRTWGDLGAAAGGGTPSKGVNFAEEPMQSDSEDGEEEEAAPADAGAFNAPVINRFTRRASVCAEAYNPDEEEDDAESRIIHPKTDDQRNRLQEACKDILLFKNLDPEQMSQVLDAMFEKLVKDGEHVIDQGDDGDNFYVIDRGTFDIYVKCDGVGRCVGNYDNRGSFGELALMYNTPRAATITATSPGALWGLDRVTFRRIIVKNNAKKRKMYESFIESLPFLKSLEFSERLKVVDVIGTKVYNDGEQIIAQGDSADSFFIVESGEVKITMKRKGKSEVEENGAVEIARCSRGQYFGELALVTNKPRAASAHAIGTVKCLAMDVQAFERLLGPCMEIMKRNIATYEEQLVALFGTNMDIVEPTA
MsrA act: bovine MsrA enzyme activators, primary screen, biochemical, absorbance, HTS; Methionine sulfoxide reductase A (Bos taurus); activation, % at 10.6 µM; purified bovine MsrA, absorbance read-out; 360,000 tested, 0.3% active; in the data active = activation above about 7.5%;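 note: 0% = vehicle and 100% = reference activator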
PKA-R1A activ: activators of PKA-R1A holoenzyme, primary screen, biochemical, fluorescence polarization, Cy5-IP20, bovine R1A, mouse PKAc; cAMP-dependent protein kinase type I-alpha regulatory subunit (Bos taurus) + …; PKA-R1A dissociation; scaled: DMSO 0%, 113 µM cGMP 100%; activation, % at 11.4 µM; 340,000 tested, 0.083% active;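 active = percent activation above the mean of all tested compounds plus 3 SD, cut at about 19% in these data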;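 note: higher means more PKAc released from R1A so a rise in polarization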
MsrA inhibitor: bovine MsrA enzyme inhibitors, primary screen, biochemical, absorbance, HTS; AID 651718, 2012; purified bovine MsrA, absorbance read-out; Methionine sulfoxide reductase A (Bos taurus); inhibition, % at 15.5 µM; 360,000 tested, 0.75% active; in the data active = inhibition above about 4.5%;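 note: 0% = vehicle wells with enzyme and 100% = reference inhibitor wells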
MsrA activ conf: bovine MsrA activators, retest, confirmation, biochemical, absorbance, HTS | AID 602270, 2012 | activation, % at 10.6 µM | shares compounds with MsrA act | 1,000 tested, 12% active | purified bovine MsrA, absorbance read-out; in the data active = activation above about 4%;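 note: enzyme coupled to thioredoxin and thioredoxin reductase with NADPH; 0% = vehicle wells and 100% = reference activator wells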
Active calls of the source: *; . = not tested or not shown; ! = a repeat was not active.

SMILES | PKA-R2B act | MsrA act | PKA-R1A activ | MsrA inhibitor | MsrA activ conf
CCOC(=O)c1cc2nc(OCC)nc(OCC)c2[nH]1 | -2 | 8.7* | -7 | 1 | -1
CCOc1ccc2nc(NC(=S)N(C)C)sc2c1 | -1 | 8.1* | -3 | 1 | -7
Cc1ccc2nc(-c3ccc(F)cc3)c(Cc3ccsc3)n2c1 | . | . | . | 1 | .
CCCOc1ccccc1/C=N/Nc1ccnc(=O)[nH]1 | -6 | -5 | -6 | 4 | .
CCN(CC)c1ccc(/C=N/N(c2ccccc2)c2ccccc2)c(O)c1 | -1 | -1 | -3 | -1 | .
Cc1ccc(NC(=S)NCCCN2CCOCC2)cc1C | -7 | -3 | -5 | -1 | .
OC(COc1ccc2ccccc2c1)Cn1ccnc1 (centres undefined) | -3 | 8.1* | 7 | -1 | -2
O=C(COC(=O)c1cncc(Br)c1)NC12CC3CC(CC(C3)C1)C2 | . | 9.3* | . | 0 | -1
Cc1cc(=O)[nH]c(SCC(=O)NCc2ccc3c(c2)OCO3)n1 | 2 | -10 | -5 | -1 | .
COc1ccccc1COCC(O)CNCC1(N2CCCCC2)CCCCC1 (centres undefined) | 4 | -1 | -1 | 0 | .
CCOC(=O)C1CCCN(CCCc2ccccc2)C1 (centres undefined) | -11 | 14*! | 5 | 0 | -1
C1CCc2nc3c(nc2C1)CCCC3 | -9 | 17* | -2 | -1 | -4
Brc1cccc(CN2CCN(c3ncc(Cc4ccccc4)cn3)CC2)n1 | . | . | . | -1 | .
COc1ccc(/C=N/NC(=O)CN(C2=NS(=O)(=O)c3ccccc32)c2ccccc2)cc1 | -7 | 0 | -4 | 2 | .
Cc1c(C)n(CCc2ccccc2)c2ncnc(NCCO)c12 | 2 | 10.0* | -11 | 0 | -1
Cc1ccc(-c2cc(C(=O)O)c3sc(N4CCCCC4)nc3n2)cc1 | -5 | 0 | 0 | 2 | .
Cc1nnc(N/N=C/c2ccco2)n1N | -4 | 16* | -5 | 1 | -2
COC(=O)c1cc2c(c3c4cc(F)ccc4n(S(=O)(=O)c4ccccc4)c13)C(=O)N(Cc1ccc(C(F)(F)F)cc1)C2 | . | . | . | 1 | .
COc1ccccc1-c1ccc(OCCCN2CCC(C(O)(c3ccccc3)c3ccccc3)CC2)cc1 | . | . | . | 0 | .
CC1=C(C(=O)N2CCOCC2)CC(CC(=O)NC2CCCCC2)C(=O)N1CCCN1CCCC1=O (centres undefined) | 3 | 0 | -14 | 0 | .
C(=N\Nc1nc2ccccc2s1)/c1cccs1 | -1 | -3 | -10 | 4 | .
CCc1noc(C)c1C(=O)N1CCN(S(=O)(=O)c2cccs2)CC1 | 7 | 10.0* | -1 | -1 | -1
O=C(c1cnccn1)N1CCCC(N2CCN(c3cccc(Cl)c3)CC2)C1 (centres undefined) | -4 | -3 | -5 | 0 | .
CCOC(=O)C1(C)CCCCCN1C(=O)c1snnc1C (centres undefined) | . | -7 | . | 0 | .
NNC(=O)c1oc2nc(-c3ccco3)cc(-c3ccco3)c2c1N | . | 8.2* | . | 2 | -2
SMILES | PKA-R2B act | MsrA act | PKA-R1A activ | MsrA inhibitor | MsrA activ conf
CCCCc1c(-c2ccccc2OC)ncn1Cc1ccc(Br)cc1 | . | . | . | 1 | .
CCc1ccc(C2CC(c3ccccc3)Nc3nc(N)nn32)cc1 (centres undefined) | 10 | -2 | 0 | 1 | .
Cc1ccc(Nc2n[nH]c(=S)s2)cc1C | 5 | 7.8* | 2 | 1 | 1
CCc1nnc(NC(=O)CSc2nc(C)c3c(c2C#N)CCCC3)s1 | 2 | 15* | -12 | . | -2
COc1ccccc1-c1cccc(-c2nc(C(=O)Nc3nccs3)cc3c2[C@H](CCO)N(C(C)=O)C3)c1 | . | -4 | . | 0 | .
Cc1cc(Cl)ccc1C(O)c1ncc(-c2cccc(C(F)(F)F)c2)[nH]1 (centres undefined) | . | 1 | . | 0 | .
S=C(NCc1ccccc1)N1CCc2ccccc2C1 | 5 | 9.5* | 2 | 0 | -1
S=C(NCCCN1CCOCC1)Nc1ccc(Cl)c(Cl)c1 | 2 | 14* | 1 | -1 | -3
CCc1ccc(C2CC(c3ccccc3Cl)Nc3nc(N)nn32)cc1 (centres undefined) | 1 | 9.4* | 0 | 1 | -1
CC(C)CN(CCCNC(=O)CC1Oc2ccccc2NC1=O)CC(C)C (centres undefined) | 0 | 8.6* | -9 | -1 | 0
Cc1nc(SCC(=O)NCc2ccc3c(c2)OCO3)c(C#N)c2c1CCCC2 | -14 | 9.2* | -3 | -1 | -2
Cc1cccc(C(=O)N2CCCC(N3CCN(c4cccc(Cl)c4)CC3)C2)n1 (centres undefined) | 8 | 17* | -5 | 0 | -3
CS(=O)(=O)c1cc([N+](=O)[O-])c(Sc2nc3ccccc3[nH]2)c([N+](=O)[O-])c1 | -1 | 8.0* | -1 | -1 | 10*
C=C(C(=O)c1ccccc1)C(C)CC(=O)c1ccccc1 (centres undefined) | 6 | 8.5* | 6 | -1 | -1
S=c1nc(-c2cccc(Br)c2)[nH][nH]1 | -2 | 9.8* | 3 | 1 | 6.1*
N#CCOC(=O)c1cc(S(=O)(=O)N2CCCCC2)ccc1N1CCOCC1 | -3 | 12* | -4 | 0 | -3
COc1cc(C(C)=O)ccc1OCC(O)CNCC1(N2CCCCC2)CCCCC1 (centres undefined) | 4 | 19* | 3 | 1 | 0
C#CCN1C[C@@]2(O)CC[C@@H](O)[C@@H](OC)[C@@H]2[C@@]1(C)[C@H](O)CC=C(C)C | . | . | . | 0 | .
Nc1cc(=O)nc2cn[nH]n12 | 3 | -2 | -2 | 1 | .
O=C(c1ccco1)N1CCN(CCCCOc2ccc(F)cc2)CC1 | -2 | 9.4* | 2 | -1 | -2
CC(C)(C)NC(=S)NNC(=O)[C@H]1C[C@@H]1c1ccccc1 | -4 | 8.5* | -7 | -1 | -1
Cc1nn(C)c(Sc2ccccc2N)c1[N+](=O)[O-] | -18 | 8.0* | 0 | 0 | 0
CCOc1ccc(-n2nc(C(=O)NC3CCCCC3)c3ccccc3c2=O)cc1 | 6 | -2 | 8 | 0 | .
COCc1cc(N2CCN(C(=O)OC(C)(C)C)C[C@@H]2C)ccc1N1CCN(Cc2ccccc2)[C@@H](C)C1 | . | . | . | 1 | .
CC(=O)c1ccc(NC(=O)C2CC2c2ccccc2)cc1 (centres undefined) | 8 | 10* | -6 | 0 | -4
O=C1c2ccc3c4c(ccc(c24)C(=O)N1NC(=O)C(F)(F)F)CC3 | 3 | -2 | -10 | 2 | .
Nc1nc(N)nc(-c2cccc(Br)c2)n1 | -24 | -11 | -2 | 1 | .
O=C(NC(=S)NNC(=O)[C@H]1C[C@@H]1c1ccccc1)c1ccc(F)cc1 | 1 | -6 | -3 | 0 | .
